Most compounds without a hit are left out; they make up all but 12% or so of the library.
MARV entry inh: Marburg virus entry inhibition; hit rate 1.8% among 300,000; Marburg virus pseudotyped entry inhibition, cell reporter; Potency, µM (titrated, usually from 37.8 µM), hits mostly inhibitors; calls by dose curve; tested in HEK293 cells
Shiga inhibitor: inhibitors of Shiga toxin in Vero cells; Vero cells, Shiga toxin protein synthesis inhibition reporter; inhibition, % at 38.7 µM; hit rate 9.2% among 290,000; AID 2315; in the data active means inhibition mostly above about 28%, no sharp cut-off; inactive means mostly below about 43%
Lassa entry inh: Lassa virus entry inhibition | Lassa virus pseudotype entry inhibition, cell reporter | Potency, µM (titrated, usually from 37.9 µM), most hits filed as inhibitors | hit rate 1.2% among 300,000 | AID 540256; calls by dose curve; tested in HEK293 cells; further: nearly all actives have a fitted effect of over 50% in size
Cycloheximide cs: counter-screen for Shiga toxin inhibitors: cycloheximide protein synthesis inhibition; cell reporter, cycloheximide protein synthesis inhibition counterscreen; max response, %; hit rate 12% among 300,000; AID 2314; in the data active means max response mostly above about 13%, no sharp cut-off; inactive means mostly below about 14%; further: read at 38.3 µM for the half of the compounds with a filed dose
Of the large screens only hits and unclear results are named; the others gave an inactive call.

COc1ccc(/C=C/c2ccc(=O)n(Cc3ccccc3)n2)cc1	Lassa entry inh 5µM
O=C(Nc1nc2c(s1)CCCC2)C1COc2ccccc2O1 (stereo not given)	MARV entry inh inconclusive, Shiga inhibitor 45.2, Lassa entry inh 5.8µM, Cycloheximide cs 38.1
CCOc1cc(S(=O)(=O)NC2CCCCCC2)ccc1F	Shiga inhibitor 41.1
COc1ccc(CNC(=O)c2coc(=O)c3ccccc23)c(OC)c1	MARV entry inh inconclusive, Lassa entry inh inconclusive
CC(C)/C=N/NC(=O)c1ccc(Cl)cc1	Cycloheximide cs 24.5
OC(c1cc(-c2cccc(Cl)c2)nc2ccccc12)C1CCCCN1 (stereo not given)	MARV entry inh 11µM, Lassa entry inh inconclusive (no result: Shiga inhibitor, Cycloheximide cs)
N#C/C(=C\c1ccc(Cl)cc1)c1nc2ccccc2o1	none
CCOC(=O)Cc1nc2ccccc2o1	Cycloheximide cs 15 (no result: MARV entry inh, Lassa entry inh)
COCc1cc(=O)n2[nH]c(-c3ccc(C)cc3)cc2n1	Shiga inhibitor 71.7, Cycloheximide cs 37.2
O=C(CC(Nc1ccc(F)cc1)c1ccccc1)c1ccccc1 (stereo not given)	Shiga inhibitor 91, Cycloheximide cs 31
Cc1ccc(C(=O)N(CN2CCCC2=O)c2ccccc2)cc1C	none
CN1[C@@H]2CC[C@H]1CC(OC(=O)[C@@H](O)c1ccccc1)C2 (stereo not given in full)	none (no result: Shiga inhibitor, Lassa entry inh, Cycloheximide cs)
Cc1ccccc1C(=O)c1cccn1CC(=O)NCc1cccc(Cl)c1	Shiga inhibitor 42, Cycloheximide cs 50
O=C(NC(NC(=S)Nc1ccccc1C(=O)O)C(Cl)(Cl)Cl)c1ccco1 (stereo not given)	Shiga inhibitor 45, Cycloheximide cs 31
Cc1ccc2nc(N3C(=O)C(O)=C(C(=O)c4ccco4)C3c3cccs3)sc2c1 (stereo not given)	MARV entry inh inconclusive, Shiga inhibitor 68, Lassa entry inh inconclusive, Cycloheximide cs 34
O=C(Cc1ccccc1)Nc1nnc(-c2ccco2)s1	MARV entry inh inconclusive, Shiga inhibitor 135, Cycloheximide cs 34
CC(C)SCc1nc2ccccc2[nH]1	Cycloheximide cs 15.2
Cc1c(Cl)cccc1NC(=S)NNc1ncc(C(F)(F)F)cc1Cl	MARV entry inh 21µM, Lassa entry inh inconclusive
C/C(=N/N1CCN(c2ccccn2)CC1)c1ccc([N+](=O)[O-])cc1	MARV entry inh inconclusive, Shiga inhibitor 21, Cycloheximide cs 31
COc1cc(OC)cc(C(=O)Nc2cccc(C(C)=O)c2)c1	Shiga inhibitor 47.7, Cycloheximide cs 24.7
COC(=O)c1cc(Nc2cc(C)c3c(O)cccc3n2)cc(C(=O)OC)c1	Cycloheximide cs 16.4 (no result: MARV entry inh, Lassa entry inh)
O=[N+]([O-])c1ccc(N2CCN(c3nc(-c4ccc(Cl)cc4)cs3)CC2)cc1	none
O=C(COC(=O)c1ccccc1NC(=O)c1ccco1)Nc1ccc2c(c1)OCO2	MARV entry inh inconclusive, Cycloheximide cs 17
Oc1csc(Cc2nc(-c3ccc(-c4ccccc4)cc3)cs2)n1	Shiga inhibitor 53.0, Cycloheximide cs 26.9
Cc1ccc(-n2c(C)nn(CCOc3ccccc3)c2=O)cc1	Shiga inhibitor 67, Cycloheximide cs 35
O=[N+]([O-])/C=C/c1cn(Cc2ccc(F)cc2)c2ccccc12	MARV entry inh 7.3µM, Lassa entry inh inconclusive
C=CCN1C=CC(=CC=C(C#N)C#N)C=C1	Shiga inhibitor 74, Cycloheximide cs 21
Cc1ccc(C(=O)Nc2c(-c3cccs3)nc3cc(C)ccn23)cc1	MARV entry inh inconclusive
COc1cc(CNc2ccc(N3CCOCC3)cc2)ccc1OCC(=O)NC(C)(C)C	none (no result: MARV entry inh, Lassa entry inh)
COc1cc(C(=O)COC(=O)c2ccncc2)cc(OC)c1OC	none (no result: Shiga inhibitor, Cycloheximide cs)
Cc1ccc(N(Cc2cccs2)C(=O)c2ccccc2Cl)cc1	MARV entry inh inconclusive (no result: Shiga inhibitor, Cycloheximide cs)
Cc1cc(C)nc(NS(=O)(=O)c2ccc(NC(=O)c3snnc3C)cc2)n1	none
C=C(C)CSc1nc2nc(C)c(Br)cc2[nH]1	Shiga inhibitor 81, Cycloheximide cs 30 (no result: Lassa entry inh)
CNC(C)Cc1ccc(OC)cc1 (stereo not given)	none (no result: MARV entry inh, Lassa entry inh)
CC1=CC(=O)C=C(C)C1=NOC(=O)/C=C\c1ccccc1	none
CCOC(=O)c1snc2c(=O)[nH]cnc12	MARV entry inh inconclusive
O=C(CSc1nc(=O)n(CCN2CCOCC2)c2c1CCCC2)Nc1cccc([N+](=O)[O-])c1	none (no result: Shiga inhibitor, Cycloheximide cs)
COc1cc(/C=C2\C=CC(=O)O2)cc(OC)c1	Cycloheximide cs 18
CCN(CC)c1ccc(NC(=O)c2cccc(OC)c2)c(C)c1	MARV entry inh inconclusive, Lassa entry inh inconclusive, Cycloheximide cs 16.5
CCN(CC)c1ccc(NC(=O)CN(C)S(=O)(=O)c2cccc3nsnc23)c(C)c1	MARV entry inh inconclusive (no result: Shiga inhibitor, Cycloheximide cs)
CC1(C)CC(c2nc(-c3ccc([N+](=O)[O-])cc3)cs2)CCO1 (stereo not given)	MARV entry inh inconclusive, Cycloheximide cs 17
COc1cc(/C=C/C(=O)OCC(=O)c2c[nH]c3ccccc23)ccc1OC(F)F	none
N/C(=N\c1nc2ccccc2o1)NC(=O)c1cccc(Br)c1	none
COc1ccc2oc(C(=O)Nc3nc4ccccc4[nH]3)c(C)c2c1	Shiga inhibitor 70, Cycloheximide cs 57 (no result: MARV entry inh, Lassa entry inh)
COc1cccc(CNC(=O)COC(=O)C2CCN(c3ccc(C(F)(F)F)cn3)CC2)c1	none (no result: Shiga inhibitor, Cycloheximide cs)
COc1ccc2nc3sc(C(=O)NCCN4CCc5ccccc5C4)cc3cc2c1	MARV entry inh inconclusive, Shiga inhibitor 53, Cycloheximide cs 43
Cc1cccnc1NC(=S)Nc1ncccc1C	MARV entry inh inconclusive, Shiga inhibitor 68, Lassa entry inh inconclusive, Cycloheximide cs 31
CCCCCc1nn2cc(-c3ccccc3)nc2s1	Lassa entry inh inconclusive (no result: Shiga inhibitor, Cycloheximide cs)
COc1ccc(CNC(=O)c2ccc3c(c2)N(Cc2ccccc2)CCS3)cc1	MARV entry inh inconclusive, Lassa entry inh 4.47µM (no result: Shiga inhibitor, Cycloheximide cs)
O=[N+]([O-])c1ccc2nc(-c3ccccc3[N+](=O)[O-])[nH]c2c1	Cycloheximide cs 26.3
Cc1cc(NC(=O)c2cnn3c(C(F)F)cc(C4CC4)nc23)no1	none
CC(C)C[C@H](NC(=O)c1nc[nH]c1C(=O)NCc1ccc(CNC(=O)OC(C)(C)C)cc1)C(=O)OCc1ccccc1	none (no result: MARV entry inh, Lassa entry inh)
COc1ccc(CSc2nnnn2-c2ccccc2)cc1	Lassa entry inh inconclusive
Cc1cccc(C)c1NC(=O)CN(C)CC(=O)N1CC(=O)Nc2ccccc21	none (no result: Shiga inhibitor, Cycloheximide cs)
N#C/C(=C\Nc1ccccc1O)c1nc2ccccc2o1	MARV entry inh inconclusive, Shiga inhibitor 70.6, Lassa entry inh inconclusive, Cycloheximide cs 25.9
O=S(=O)(Nc1ccc(C(F)(F)F)cc1)c1ccc2c(c1)OCCO2	none (no result: Shiga inhibitor, Cycloheximide cs)
Cc1ccc(-c2nc3cc(N)ccc3o2)cc1	MARV entry inh inconclusive, Shiga inhibitor 68, Lassa entry inh inconclusive, Cycloheximide cs 25
O=[N+]([O-])c1ccc(N2CCc3ccccc3C2)nc1	Shiga inhibitor 53.6, Cycloheximide cs 27.8 (no result: MARV entry inh, Lassa entry inh)
CCOC(=O)c1nn(-c2ccccc2C)c(=O)cc1OCC(=O)N1CCN(c2ccccc2)CC1	none (no result: Shiga inhibitor, Cycloheximide cs)
COc1ccc(C(=O)NC2CCCCC2)cc1S(=O)(=O)N1CCOCC1	none
Cc1cccnc1NC(N)=S	MARV entry inh inconclusive
C=Cc1ccc(CSc2nc(-c3ccc(C)cc3)nc3c2Cc2c(CO)cnc(C)c2O3)cc1	none (no result: MARV entry inh, Shiga inhibitor, Cycloheximide cs)
CN1CCC(OC(c2ccccc2)c2ccc(Cl)cc2)C1 (stereo not given)	MARV entry inh 7.1µM, Lassa entry inh inconclusive (no result: Shiga inhibitor, Cycloheximide cs)
CCNC(=S)N/N=C/c1cn(Cc2ccc(F)cc2)c2ccccc12	MARV entry inh inconclusive, Lassa entry inh inconclusive
N/C(=N\OC(=O)c1cccc2ccccc12)c1ccccn1	MARV entry inh inconclusive, Shiga inhibitor 95.2, Lassa entry inh inconclusive, Cycloheximide cs 56.7
Cc1cc(Cl)ccc1C(=O)C1CCCN(C(=O)CN2CCOC2=O)C1 (stereo not given)	none
O=C(Nc1ccc2c(c1)OCCO2)NC1CCCCC1	Shiga inhibitor 53, Lassa entry inh inconclusive, Cycloheximide cs 44
